# From paper PMC4552634, “A New Set of Chemical Starting Points with Plasmodium falciparum Transmission-Blocking Potential for Antimalarial Drug Discovery” (PLoS ONE, 2015)
# Hit rate of the full screen: of about 13,000 compounds, about 3,200 (25%) showed an effect of 50% or more. This is one part of the list.
# Tested on: P. falciparum stage V gametocytes
# Design: BacTiter-Glo ATP luminescence viability of purified stage V gametocytes in 384-well plates, per cent inhibition versus DMSO
# Settings: 48 h, 5 µM; inhibitor
row,Structure (SMILES),% Inhibition [%]
1,COc1c(C2CCN(CCCCNC(=O)c3ccc(-c4ccc(Cl)cc4)cc3)CC2)ccc2c1C(C)(C)CCC2(C)C [TCMDC-135482],91.33
2,CO/C(=C\C=C\c1cc2cc(Cl)c(Cl)cc2[nH]1)C(=O)NC1CC2CCCC(C1)N2C (stereo not shown) [TCMDC-139067],19.33
3,CC(CCCCCC(=O)Nc1ccc(CC(C)NCCc2cccc(Cl)c2)cc1)NCCc1cccc(Cl)c1 (stereo not shown) [TCMDC-139800],109.3
4,CN(C)CCNCc1nc(-c2ccc3c(Nc4ccc(Cl)cc4F)ccnc3c2)cs1 [TCMDC-138455],16.78
5,Cn1nc(-c2cccc(CNC3CCc4ccccc43)c2)c2cnc(NC3CCCC3)nc21 (stereo not shown) [TCMDC-135030],-10.51
6,COc1cc(OC)cc(C(=O)N2CCOC(CCN3CCC(c4ccccc4)CC3)(c3ccc(Cl)c(Cl)c3)C2)c1 (stereo not shown) [TCMDC-135348],-85.08
7,CC(C)(C)c1ccc(NC(=O)c2cccc(CN3CCCN(Cc4cccc(C#N)c4)CC3)c2)cc1 [TCMDC-135981],-19.29
8,COc1ccc(-c2cccc(CNC3CCN(CC4Cn5c(=O)ccc6ccc(F)c4c65)CC3)c2)cc1 (stereo not shown) [TCMDC-134414],-11.45
9,O=C(/C=C/c1ccc(Cl)cc1)NCCCCCN1CCCC(C(=O)Nc2ccc(Cl)c(Cl)c2)C1 (stereo not shown) [TCMDC-136125],-14.11
10,COc1ccc(-c2cnc3[nH]cc(-c4ccc(C(=O)O)c(C)c4)c3c2)cn1 [TCMDC-136360],34.92
11,CCN(CC)CCCn1c(N)c(-c2nc3ccccc3[nH]2)c2nc(C#N)c(C#N)nc21 [TCMDC-123680],117
12,Cc1nc2nc(N)nc(N)c2c(C)c1Cc1ccccc1Br [TCMDC-137242],-1.627
13,CCCCN(CCCC)Cc1cc(N(C)c2ccc([N+](=O)[O-])cn2)ccc1O [TCMDC-137484],-6.258
14,O=C(Nc1cccc(CN2CCN(C(=O)c3cccc(Cl)c3)CC2)c1)c1cccs1 [TCMDC-136326],0.1034
15,COc1cc2nc(NCCc3ccccc3)nc(NC(C)c3ccccc3)c2cc1OC (stereo not shown) [TCMDC-135384],51.56
16,O=C(Cc1ccccc1)NC(Nc1ccc([N+](=O)[O-])cc1)C(Cl)(Cl)Cl (stereo not drawn) [TCMDC-125789],52.36
17,FC(F)(F)c1ccc(Nc2nnnc3ccccc23)cc1 [TCMDC-125603],38.58
18,CCN(CC)CCN(Cc1ccc(-c2ccc(C(F)(F)F)cc2)cc1)C(=O)Cn1c(SCc2ccc(F)c(F)c2F)nc(=O)c2c1CCC2 [TCMDC-141063],82.6
19,CCn1c(O)c(N=NC(=S)N2CCCC2)c2ccccc21 [TCMDC-138077],9.29
20,CC(=O)c1ccc(S(=O)(=O)N2CCC(C(=O)Nc3ccccc3N3CCCC3)CC2)cc1 [TCMDC-125467],-11.47
21,O=S(=O)(Nc1ccc(CCN2CCCCC2CCN2CCCC2)cc1)c1ccc(-c2ccccc2)cc1 (stereo not shown) [TCMDC-134095],70.29
22,Cc1cc(C)cc(OCC(O)CN(Cc2cc(Cl)cc(Cl)c2)C(=O)Nc2ccc(Cl)cc2)c1 (stereo not shown) [TCMDC-141475],25.73
23,CC(Cc1ccc(OCc2ccc(CCN(C)C)cc2)cc1)NCCc1cccc(Cl)c1 (stereo not shown) [TCMDC-139644],101.3
24,COc1ccc(N2CCN(CCCCNC(=O)c3ccc(NC(=O)c4ccc(C(F)(F)F)cc4)cc3)CC2)c(OC)c1 [TCMDC-138132],-49.13

row,Structure (SMILES),% Inhibition [%]
1,CN1CCCC1CCNCc1ccc(-c2ccc(CNCCc3ccccc3)cn2)cc1 (stereo not shown) [TCMDC-141617],85.17
2,Cc1nc(-c2cccc(Nc3nccc(NCC(O)c4ccccc4)n3)c2)cs1 (stereo not shown) [TCMDC-136565],4.289
3,CCc1cn2c3c(cc(C(=O)N[C@@H](Cc4ccccc4)[C@H](O)CNC(C)(C)c4cccc(OC)c4)cc13)N(C)S(=O)(=O)C2 [TCMDC-135393],41.96
4,CC(C)CCCC(C)(C)NC[C@@H](O)[C@H](Cc1ccccc1)NC(=O)c1cccc(OCC2CC2)c1 [TCMDC-136556],100.1
5,Cn1c(NC(=O)CCCCCNC(=O)c2ccc(O)c(-c3ccc(Cl)c(Cl)c3)c2)nc2ccccc21 [TCMDC-140880],4.339
6,CCN(CC)CCN(Cc1ccc(-c2ccc(C(F)(F)F)cc2)cc1)C(=O)Cn1c(CCc2cccc(F)c2F)cc(=O)c(C)c1C [TCMDC-141148],40.01
7,CNC(=O)c1c(NC(=O)c2cccs2)sc2c1CCCC2 [TCMDC-125739],-2.665
8,Clc1ccc(CNc2nc(NCCc3cnc[nH]3)nc(NC3CCCCC3)n2)cc1 [TCMDC-139734],-12.92
9,COc1cc2ccccc2c(OC)c1CNCCCCCCNCc1c(OC)cc2ccccc2c1OC [TCMDC-137843],116.8
10,Cn1nccc1C(=O)NCCNCc1cccc(-c2ccc(-c3nc4ccccc4[nH]3)cc2)c1.O=C(O)C(F)(F)F [TCMDC-133019],-30.97
11,COc1ccc(Cn2c(Nc3cccc(C(F)(F)F)c3)nc3cc(C(=O)NC(C)C)cnc32)cc1Cl [TCMDC-138556],8.056
12,O=C(Nc1cccc(C2=NCCN2)c1)Nc1cccc(C2=NCCN2)c1 [TCMDC-124304],-0.7345
13,CCCC(C(=O)OCCN(CC)CC)(c1ccc(Cl)cc1)c1ccc(Cl)cc1 [TCMDC-141994],16.96
14,CC(Cc1ccc(S(=O)(=O)N(C(C)C)C(C)C)cc1)NCC(O)c1cccc(C(F)(F)F)c1 (stereo not shown) [TCMDC-131526],19.58
15,CCc1ccc(NC(=O)c2ccc(CN3CCCN(Cc4ccc(C)s4)CC3)cc2)cc1 [TCMDC-136449],10.45
16,COc1ccc2nccc(NC(=O)N3CCC(NCc4cc5ccccc5[nH]4)CC3)c2n1 [TCMDC-140671],-10.57
17,CCOC(=O)c1ccc(CC(C)NCC(O)c2cccc(C(F)(F)F)c2)cc1 (stereo not drawn) [TCMDC-131491],8.983
18,FC(F)(F)c1ccc2nc(-c3ccc(-c4cccc(CNCc5ccccc5)c4)cc3)[nH]c2c1 [TCMDC-132704],67.94
19,CC(=O)N(Cc1cccc(-c2cccc(CNCc3ccc4c(c3)OCO4)c2)c1)C1CCN(Cc2ccccc2)CC1 [TCMDC-140529],-13.98
20,COc1cc(C=CC(=O)N2CCN(Cc3cccc(C)c3)CC2)ccc1OCc1c(C)noc1C [TCMDC-125249],23.84
21,CN(CCCCCNC(=O)/C=C/c1ccc(Cl)c(Cl)c1)CCc1c[nH]c2ccccc12 [TCMDC-139327],-26.77
22,COc1ccc(CCN(C)CCCN2CCC(NC(=O)c3cccc4c(=O)c5ccccc5sc34)CC2)cc1OC [TCMDC-131966],103.2
23,COc1ccc(CN2CCN(CC(=O)Nc3cc(Cl)ccc3-n3cncn3)CC2)cc1F [TCMDC-125242],66.84
24,Cc1noc(-c2ccccc2)c1NC(=O)N1CCN(CCCCCCNC(=O)/C=C/c2ccc(Cl)c(Cl)c2)CC1 [TCMDC-135892],75.05

row,Structure (SMILES),% Inhibition [%]
1,C[C@@H](CNc1ccnc(Nc2ccc3[nH]c(=O)[nH]c3c2)n1)c1ccccc1 [TCMDC-136803],-37.25
2,Cc1cc(N[C@@H](Cc2ccccc2)C(=O)NCc2cccc(F)c2)nc(NCC2CCCCC2)n1 [TCMDC-134928],5.769
3,Cc1ccc(-c2nnc3c4ccccc4c(C)nn23)cc1S(=O)(=O)N1CCN(CCO)CC1 [TCMDC-124482],63.32
4,Cc1[nH]c(C)c(-c2ccc(Cl)cc2)c(=O)c1I [TCMDC-137424],41.94
5,COc1ccc(Nc2nccc(N3CCC(NC(=O)Nc4cc(C)ccc4C)C3)n2)cc1 (stereo not shown) [TCMDC-133615],-63.4
6,CN1CCc2cc(NS(=O)(=O)c3ccc(-c4ccc(Cl)s4)cc3)c(N3CCCCC3)cc2CC1 [TCMDC-141588],76.97
7,COc1ccc(Nc2nc(N/N=C/c3cc(Br)ccc3O)nc(Nc3ccc([N+](=O)[O-])cc3)n2)cc1 [TCMDC-124182],30.94
8,CCOc1cccc2nc(NCCCNCc3ccc(Cl)c(Cl)c3)cc(NCCCNCc3ccc(Cl)c(Cl)c3)c12 [TCMDC-139413],102.1
9,Cc1nc(N)nc(N)c1OCc1cccc2ccccc12 [TCMDC-131357],-0.5645
10,CCNc1cc(C(=O)N[C@@H](Cc2ccccc2)[C@H](O)CNCc2cccc(-n3ccnc3)c2)cc(N2CCCC2=O)c1 [TCMDC-141686],34.28
11,CCN(CC)CCCN1CCN(C(=O)c2cccc(-c3noc(C(F)(F)F)n3)c2)CC1 [TCMDC-132421],-5.247
12,CCOc1cc(C)ccc1C1CCN(CCCCNC(=O)c2coc(-c3ccc(Cl)cc3)c2)CC1 [TCMDC-138530],-52.9
13,Cc1ccccc1C1CCN(c2ccc(C(=O)Nc3ccc(F)cc3)cn2)CC1 [TCMDC-134611],39.85
14,COc1ccccc1C1CCN(C2CCC(NC(=O)/C=C/c3ccc(C(F)(F)F)cc3F)CC2)CC1 (stereo not shown) [TCMDC-133486],-41.82
15,O=C(Nc1cccc(CN2CCCN(Cc3ccc(O)cc3)CC2)c1)c1cc2ccccc2o1 [TCMDC-141859],49.98
16,CC(C)c1ccc(-c2noc(SCC(=O)N(C)c3ccc(F)cc3)n2)cc1 [TCMDC-124744],-3.802
17,CC(C)Sc1nc(-c2ccccc2)nc2c1COC(C)(C)C2 [TCMDC-125132],-39.31
18,Cc1c(Cl)cccc1S(=O)(=O)Nc1ccc(CCN2CCC(N)CC2)cc1 [TCMDC-134083],99.61
19,C[C@@H](Oc1cc(-n2cnc3cc(SCCN4CCN(C)CC4)ccc32)sc1C(N)=O)c1ccccc1Cl [TCMDC-135452],29.32
20,Cc1cc(Cl)ccc1NC(=O)NCCCCCN1CCC(c2c[nH]c3ccccc23)CC1 [TCMDC-139168],-22.23
21,CC(C)Cc1cn(-c2nc(-c3nc4ccccc4[nH]3)cs2)c2cc(Cl)ccc12 [TCMDC-132300],-85.76
22,COc1ccc(Cn2c(Nc3cccc(C(F)(F)F)c3)nc3cc(C(=O)NCCN4CCCC4)ccc32)cc1Cl [TCMDC-138532],-18.24
